Source: PubChem (National Center for Advancing Translational Sciences (NCATS))
Pf growth 48h: P. falciparum growth inhibition at 48 hours (one generation); P. falciparum luciferase growth in erythrocytes, 48 h; AID 504832; Potency, µM (titrated, usually from 28.7 µM), for inactives: at the highest dose activity change, negative = inhibition, usual class: inhibitors; actives 5.9% (n = 310,000); also: potency is read from the fitted curve at half-maximal effect; % is scaled to controls: 0 for no effect and ±100 for the full control effect
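Read-out is firefly luciferase luminescence from an integrated reporter in P. falciparum, so falling signal marks reduced parasite growth. Infected erythrocytes were at 2% hematocrit and 0.1% parasitemia (final) in Albumax-supplemented RPMI 1640.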
Sm TGR inh: inhibitors of Schistosoma mansoni thioredoxin glutathione reductase; Q962Y6; purified TGR, DTNB reduction, TNB absorbance 405 nm; Potency, µM (highest dose often 114 µM), without a hit: at the top dose activity change, negative = inhibition, most hits filed as inhibitors; actives 3% (n = 360,000); AID 485364; also: potency is read from the fitted curve at half-maximal effect; % is scaled to controls: 0 for no effect and ±100 for the full control effect; nearly all actives have a fitted effect of over 60% in size
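Kinetic colorimetric format: TGR-catalysed, NADPH-driven DTNB reduction monitored via TNB absorbance. Enzyme dispensed at 20 nM; compound exposure 15 min at room temperature before reaction start.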
SARS PLpro yeast: SARS-CoV PLP inhibition in yeast; S. cerevisiae expressing SARS-CoV PLpro, growth rescue; actives 0.19% (n = 330,000); Potency, µM (titrated, usually from 32.9 µM), for inactives: top-dose activity, positive = growth rescue, most hits filed as activators; AID 485353; calls by dose curve; also: potency is read from the fitted curve at half-maximal effect; 0% is about no effect; nearly all actives have a fitted effect of over 55% in size
Pf growth 96h: P. falciparum growth inhibition at 96 hours; P. falciparum luciferase reporter growth, 96 h; Potency, µM (highest dose often 28.7 µM), for inactives: at the top dose activity change, negative = inhibition, usual class: inhibitors; actives 6.9% (n = 320,000); also: potency is read from the fitted curve at half-maximal effect; % is scaled to controls: 0 for no effect and ±100 for the full control effect
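Parasite growth measured via integrated firefly luciferase reporter in P. falciparum. Infected erythrocytes at 2% hematocrit, 0.05% parasitemia final were treated 96 hours at 37 C under 5% CO2, and luminescence was read.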
HCMV antiviral: inhibitors of human cytomegalovirus; HFF cells, HCMV-luciferase reporter, 72 h; active compounds read low; actives 4.5% (n = 410,000); AID 1259415; activity change, negative = inhibition, % at 57.5 µM; in the data active = activity change below about -60%; inconclusive = no clear call, values can overlap the other calls; inactive = above about -39%; also: % is scaled to controls: 0 for no effect and ±100 for the full control effect
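Two compound doses tested in HFFs infected with HCMV-luciferase, MOI 1 PFU/cell, 72 h at 37C. Lysate luminescence read with OneGlo; data normalized against buffer-only and 10uM Salinomycin inhibitor controls.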
HCV inhibitor: blocks hepatitis C virus | Huh7.5.1 HCVcc-Cre infection, luciferase reporter, 44 h | Potency, µM (highest dose often 41.8 µM), without a hit: top-dose activity change, negative = inhibition, actives largely listed as inhibitors | actives 3.4% (n = 340,000) | AID 651820; also: potency is read from the fitted curve at half-maximal effect; % is scaled to controls: 0 for no effect and ±100 for the full control effect
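Cells (1,000/well) were plated 4 h before compound, then infected with HCVcc-Cre virus (~0.5 moi). After 44 h further culture, infection was read as luciferase luminescence following a 15 min substrate incubation at room temperature.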
* marks the source's active call; other numbers are inactive results; [ ] = dose if it differs, or a comment. Most compounds without a hit are left out; they make up all but 15% or so of the library. Unless noted, calls follow the shape of the dose curve; as a rule, active = well fitted curve in the direction sought with a large enough effect; inconclusive = small, poorly fitted or top-dose-only effect, or another doubt; inactive = no such curve, though single readings can be large; an effect the other way counts as inactive or inconclusive.

For Cc1c(C(=O)O)oc2ccc(S(=O)(=O)NCc3ccc4c(c3)OCO4)cc12 the results were Pf growth 48h 0%, Sm TGR inh -17%, SARS PLpro yeast -1%, Pf growth 96h 5.9µM*, HCMV antiviral 26 and HCV inhibitor 19%.
Screening COc1ccc(CCNC(=O)c2ccc(N(C)S(=O)(=O)c3ccccc3)cc2)cc1 returned Pf growth 48h 2.1µM*, Sm TGR inh 11%, SARS PLpro yeast -2%, Pf growth 96h inconclusive, HCMV antiviral 0 and HCV inhibitor inconclusive.
For O=C(/C=C/c1ccc(Cl)cc1Cl)Nc1ccc(CN2CCOCC2)cc1 the results were Pf growth 48h inconclusive, Sm TGR inh -1%, SARS PLpro yeast 7%, Pf growth 96h inconclusive, HCMV antiviral -86* and HCV inhibitor 3.2µM*.
For Cc1cccc(C)c1OC(=O)Cc1ccccc1[N+](=O)[O-] the results were Pf growth 48h 6%, Sm TGR inh 37%, SARS PLpro yeast -3%, Pf growth 96h 9%, HCMV antiviral -64* and HCV inhibitor -14%.
For O=[N+]([O-])c1ccc(Cc2ccccn2)c([N+](=O)[O-])c1 the results were HCMV antiviral 12 and HCV inhibitor -13%.
Screening COc1ccc(NC(C)=O)cc1S(=O)(=O)NCc1ccc2c(c1)OCO2 returned HCMV antiviral -88*.
CCCCCCCNC(=O)C1(CC2CC(c3cccc(Br)c3)=NO2)CCN(C(=O)C2CCCC2)CC1 (configuration not stated) was read as Pf growth 48h 5.2µM*, Sm TGR inh 8%, SARS PLpro yeast 2%, Pf growth 96h 9.3µM*, HCMV antiviral 17 and HCV inhibitor 5%.
Screening O=C(CCc1nnc(COc2ccccc2)o1)NCc1ccccc1C(F)(F)F returned Pf growth 48h -6%, Sm TGR inh -4%[57.1 µM], SARS PLpro yeast -1%, Pf growth 96h 0%, HCMV antiviral inconclusive and HCV inhibitor 2%.
For COc1ccc(OCCOc2ccc(N(C)S(=O)(=O)c3ccccc3)cc2)cc1 the results were Pf growth 48h inconclusive, Sm TGR inh -3%, SARS PLpro yeast 2%, Pf growth 96h -20%, HCMV antiviral -4 and HCV inhibitor 11µM*.
Cn1c(SCc2ccc(F)cc2)nc2ccc(C(=O)NCc3ccc(F)cc3)cc21 was read as Sm TGR inh 6% and HCMV antiviral -69*.
For Cc1ccc(C)c(NC(=S)NCCc2ccc(F)cc2)c1 the results were Pf growth 48h 13µM*, Sm TGR inh -12%, SARS PLpro yeast -7%, Pf growth 96h inconclusive, HCMV antiviral inconclusive and HCV inhibitor inconclusive.
`Cc1ccc(NC(=O)COC(=O)C(NS(=O)(=O)c2ccc(Cl)cc2)C(C)O)cc1C` (configuration not stated) gave Pf growth 48h inconclusive, Sm TGR inh 45µM*, SARS PLpro yeast inconclusive, Pf growth 96h inconclusive, HCMV antiviral -27 and HCV inhibitor 16%.
For O=C(NCc1ccco1)c1cccc2ccccc12 the results were Pf growth 48h 8%, Sm TGR inh -9%, SARS PLpro yeast -6%, Pf growth 96h 15%, HCMV antiviral -21 and HCV inhibitor 2%.
CCn1nnnc1NC(=O)c1cc(Cl)c(OC)c(Cl)c1 was read as Pf growth 48h 10%, SARS PLpro yeast -2%, Pf growth 96h inconclusive, HCMV antiviral -63* and HCV inhibitor -10%.
Screening COc1ccc(C(NC(=O)/C=C\c2ccco2)c2ccc(OC)c(OC)c2)cc1 (configuration not stated) returned Pf growth 48h inconclusive, Sm TGR inh 13µM*, SARS PLpro yeast -6%, Pf growth 96h inconclusive, HCMV antiviral -15 and HCV inhibitor -8%.
`Cc1cc(=O)oc2cc(OCC(O)CN3CCN(c4ccc(F)cc4)CC3)ccc12` (configuration not stated) gave Pf growth 48h 12%, Sm TGR inh -7%, SARS PLpro yeast 0%, HCMV antiviral -13 and HCV inhibitor -15%.
CC(=O)N1CCC(N(C(=O)Nc2ccc(C)c(F)c2)C(C)C)CC1 was read as Sm TGR inh 1% and HCMV antiviral 41.
Screening CC(C)=CCN1CCN(CC#Cc2ccccc2)CC1CCO (configuration not stated) returned Pf growth 48h inconclusive, Sm TGR inh -24%, SARS PLpro yeast 0%, Pf growth 96h 42%, HCMV antiviral inconclusive and HCV inhibitor -2%.
For COc1ccc(N2C3=C(C(=O)CC(C)(C)C3)C(c3ccccc3OC)C3=C2CC(C)(C)CC3=O)cc1 the results were Pf growth 48h inconclusive, Sm TGR inh -21%, SARS PLpro yeast -1%, Pf growth 96h inconclusive, HCMV antiviral -65* and HCV inhibitor -18%.
Screening CC(C)CC(CO)NS(=O)(=O)c1cccc(Cl)c1F (configuration not stated) returned HCMV antiviral -20 and HCV inhibitor -21%.
Screening CC1(C)Nc2ccccc2N(Cc2ccc([N+](=O)[O-])cc2)C1=O returned Pf growth 48h -12%, Sm TGR inh 11%, SARS PLpro yeast -4%, Pf growth 96h inconclusive, HCMV antiviral -20 and HCV inhibitor 8%.
For CCN1C[C@@H]2[C@@H]3C(=O)N(Cc4ccccc4)C(=O)[C@@H]3[C@](CC)(C1=O)N2C(=O)c1ccc(F)cc1 the results were HCMV antiviral -11 and HCV inhibitor 18%.
`CC(=O)C1=NN(c2ccc(Cl)cc2)C(c2ccc3c(c2)OCO3)N(C(C)=O)N1C` (configuration not stated) gave Pf growth 48h 12µM*, Sm TGR inh -13%, SARS PLpro yeast -3%, Pf growth 96h 12µM*, HCMV antiviral inconclusive and HCV inhibitor inconclusive.
`CCN(CC)S(=O)(=O)c1cc(-c2ccc(=O)n(C(C)C(=O)Nc3cccc(C#N)c3)n2)ccc1C` (configuration not stated) gave Sm TGR inh -8% and HCMV antiviral -12.
Cc1ccc(C(c2cc(Br)ccc2O)N2CCSCC2)cc1 (configuration not stated) was read as Pf growth 48h 9.3µM*, Sm TGR inh 1%, SARS PLpro yeast -26%, Pf growth 96h 15µM*, HCMV antiviral 47 and HCV inhibitor 10%.
Screening O=C(/C=C/c1ccco1)OCC(=O)N1CCCCC1 returned SARS PLpro yeast -6%, HCMV antiviral -25 and HCV inhibitor 12%.
Screening CN(C)CCCNc1cc(C(C)(C)C)nc2c(-c3ccc(Cl)cc3)cnn12 returned Pf growth 48h inconclusive, Sm TGR inh 20%, SARS PLpro yeast -1%, Pf growth 96h inconclusive, HCMV antiviral -103* and HCV inhibitor 10µM*.
